In PubChem BioAssay (NCATS) one finds Potency and outcome data, which are given here for eight compounds.

Molecules are shown by their SMILES. Records with an inconclusive call do not appear. Where a call stands in place of a potency, no number is given. Active and inactive are the calls of the source. Calls follow the shape of the dose curve; as a rule, active = well fitted inhibition curve with a large enough effect; inconclusive = small, poorly fitted or top-dose-only effect; inactive = flat fitted curve, though single readings scatter.

This assay in a line: P-glycoprotein substrates identified in KB-8-5-11 adenocarcinoma cell line, qHTS therapeutic library screen (AID 1346987). Also: nearly all actives have a fitted effect of over 65% in size. The settings on record: KB-8-5-11 (P-gp overexpressing) viability, CellTiter-Glo, 72 h; series mostly up to 44.5 µM. A digest of the protocol:
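Luminescence from CellTiter-Glo, read 5 min after addition, quantified survival of KB-8-5-11 (P-gp-overexpressing) cells exposed to compounds for 72 h. AC50 was derived from concentration-response curves.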
With `Cc1cccc(NC(=O)CN2CCC(c3ccccn3)CC2)c1`, the Potency result was “inactive”. Still for that read-out and setting: the value for `NC(=O)C(O[C@@H]1O[C@H](CO[C@@H]2O[C@H](CO)[C@@H](O)[C@H](O)[C@H]2O)[C@@H](O)[C@H](O)[C@H]1O)c1ccccc1` (stereo partly drawn) was “inactive”. Turning to `Cc1ccc(Nc2nnc(-c3ccc([N+](=O)[O-])cc3)o2)cc1Cl`, the Potency result was “inactive”. On the same count and under the same terms, the value for `COc1cc(-c2ccc(O)cc2)c(OC)c(O)c1C1=CC(=O)OC1CC(=O)O` (stereo not drawn) was “inactive”.

`COc1cc(C[C@@]2(O)CO[C@@H](c3ccc(O[C@@H]4O[C@H](CO)[C@@H](O)[C@H](O)[C@H]4O)c(OC)c3)[C@H]2CO)ccc1O`: the Potency entry is “inactive”. Same read-out and setting: with `CC1=C(CO)CC(C(C)C2CCC3C4CC=C5CC(OC6OC(COC7OC(CO)C(O)C(O)C7O)C(O)C(O)C6O)CC(O)C5(C)C4CCC23C)OC1=O` (stereo not drawn) the entry was “inactive”. Take `C[C@@H]1O[C@@H](O[C@H]2[C@H](O)[C@@H](O)[C@H](OC(=O)[C@]34CCC(C)(C)C[C@H]3C3=CCC5[C@@]6(C)CC[C@H](O[C@@H]7O[C@H](C(=O)O)[C@@H](O)[C@H](O)[C@H]7O)C(C)(C)C6CC[C@@]5(C)[C@]3(C)CC4)O[C@@H]2CO)[C@H](O)[C@H](O)[C@H]1O` (stereo partly drawn): the outcome is “inactive [at 9.29 µM]”. Take `C/C=C1/CC2C(=O)Nc3cc(O)c(OC)cc3C(=O)N2C1` (stereo not drawn): the Potency entry was “inactive”.
